# Measurements published in paper PMC11006913.
# Positions count from the first letter of the chain named.
# Biological target: T1, PAX4 (Homo sapiens, UniProt O43316 9-242, F177V)
# T1 sequence: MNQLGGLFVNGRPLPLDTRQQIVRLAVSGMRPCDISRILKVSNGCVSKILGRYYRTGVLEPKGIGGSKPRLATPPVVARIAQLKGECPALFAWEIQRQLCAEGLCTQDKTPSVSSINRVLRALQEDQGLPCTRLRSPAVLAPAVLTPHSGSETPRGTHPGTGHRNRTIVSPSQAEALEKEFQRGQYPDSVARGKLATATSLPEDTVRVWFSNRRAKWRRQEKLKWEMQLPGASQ
# Assay: PBM; 200 nM protein, PBS
# Details: dsDNA, one strand shown
row,Sequence,binding signal
1,TAATTTGA,"10.5 upbm affinity estimate (log intensity, higher = more binding, comparable within an allelic series)"
2,GCACCACC,"9.29 upbm affinity estimate (log intensity, higher = more binding, comparable within an allelic series)"
3,CCCTGGTC,"9.22 upbm affinity estimate (log intensity, higher = more binding, comparable within an allelic series)"

# Biological target: HOXA4 (Homo sapiens, UniProt Q00056 201-287)
# Assay: PBM; 200 nM protein, PBS
# Details: dsDNA, one strand shown
# Chain of HOXA4 (Q00056 201-287): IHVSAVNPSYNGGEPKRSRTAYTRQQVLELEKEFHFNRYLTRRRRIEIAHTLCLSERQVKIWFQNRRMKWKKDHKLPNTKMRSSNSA
row,Sequence,binding signal
1,AGCCCGAG,"9.65 upbm affinity estimate (log intensity, higher = more binding, comparable within an allelic series)"
2,ATGAATGA,"11.5 upbm affinity estimate (log intensity, higher = more binding, comparable within an allelic series)"
3,CCGAGAGG,"9.59 upbm affinity estimate (log intensity, higher = more binding, comparable within an allelic series)"
4,GCCTCCCA,"9.75 upbm affinity estimate (log intensity, higher = more binding, comparable within an allelic series)"
5,CCCGACGC,"9.73 upbm affinity estimate (log intensity, higher = more binding, comparable within an allelic series)"
6,TAATTTGA,"12.8 upbm affinity estimate (log intensity, higher = more binding, comparable within an allelic series)"
7,CCCTCTCG,"9.81 upbm affinity estimate (log intensity, higher = more binding, comparable within an allelic series)"
8,GCGGACCC,"9.79 upbm affinity estimate (log intensity, higher = more binding, comparable within an allelic series)"
9,GGGGGAAC,"9.72 upbm affinity estimate (log intensity, higher = more binding, comparable within an allelic series)"
10,GATCCCCC,"9.93 upbm affinity estimate (log intensity, higher = more binding, comparable within an allelic series)"
11,GCCAAGCC,"9.92 upbm affinity estimate (log intensity, higher = more binding, comparable within an allelic series)"
12,ACCTTCGC,"9.8 upbm affinity estimate (log intensity, higher = more binding, comparable within an allelic series)"
13,CAGGCTTC,"9.69 upbm affinity estimate (log intensity, higher = more binding, comparable within an allelic series)"
14,CAGGAAGG,"9.59 upbm affinity estimate (log intensity, higher = more binding, comparable within an allelic series)"
15,CGCGCGCG,"9.94 upbm affinity estimate (log intensity, higher = more binding, comparable within an allelic series)"
16,GCACCACC,"9.72 upbm affinity estimate (log intensity, higher = more binding, comparable within an allelic series)"
17,CCCCACGG,"9.82 upbm affinity estimate (log intensity, higher = more binding, comparable within an allelic series)"

row,Sequence,binding signal
1,CAGCCTCC,"9.62 upbm affinity estimate (log intensity, higher = more binding, comparable within an allelic series)"
2,CCCCCCAG,"9.42 upbm affinity estimate (log intensity, higher = more binding, comparable within an allelic series)"
3,AGCCACGG,"9.87 upbm affinity estimate (log intensity, higher = more binding, comparable within an allelic series)"
4,GACCCTCC,"9.94 upbm affinity estimate (log intensity, higher = more binding, comparable within an allelic series)"
5,GCCGGCCC,"9.78 upbm affinity estimate (log intensity, higher = more binding, comparable within an allelic series)"
6,GCCCGGAC,"9.68 upbm affinity estimate (log intensity, higher = more binding, comparable within an allelic series)"
7,CCCCAGGC,"9.62 upbm affinity estimate (log intensity, higher = more binding, comparable within an allelic series)"
8,CCGGCAGG,"10 upbm affinity estimate (log intensity, higher = more binding, comparable within an allelic series)"
9,CCCTGGTC,"9.69 upbm affinity estimate (log intensity, higher = more binding, comparable within an allelic series)"
10,CCCGAGGG,"9.66 upbm affinity estimate (log intensity, higher = more binding, comparable within an allelic series)"
11,CCGAAGGC,"9.96 upbm affinity estimate (log intensity, higher = more binding, comparable within an allelic series)"
12,CCGGACGG,"9.9 upbm affinity estimate (log intensity, higher = more binding, comparable within an allelic series)"
13,CCCCCTTC,"9.19 upbm affinity estimate (log intensity, higher = more binding, comparable within an allelic series)"
14,CCCGAAGG,"9.76 upbm affinity estimate (log intensity, higher = more binding, comparable within an allelic series)"
15,GAGGTTGC,"9.69 upbm affinity estimate (log intensity, higher = more binding, comparable within an allelic series)"
16,GCCCCGAC,"9.87 upbm affinity estimate (log intensity, higher = more binding, comparable within an allelic series)"

# Biological target: HOXC10 (Homo sapiens, UniProt Q9NYD6 254-340, K271E)
# Assay: PBM; 200 nM protein, PBS
# Details: dsDNA, one strand shown
# Chain of HOXC10 (Q9NYD6 254-340 K271E): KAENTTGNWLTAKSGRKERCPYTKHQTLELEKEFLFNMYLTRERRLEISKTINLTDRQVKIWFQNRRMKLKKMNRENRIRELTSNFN
row,Sequence,binding signal
1,CCCTCTCG,"10.1 upbm affinity estimate (log intensity, higher = more binding, comparable within an allelic series)"
2,GCCAAGCC,"10 upbm affinity estimate (log intensity, higher = more binding, comparable within an allelic series)"
3,CAGGCTTC,"9.96 upbm affinity estimate (log intensity, higher = more binding, comparable within an allelic series)"
4,CGCGCGCG,"10 upbm affinity estimate (log intensity, higher = more binding, comparable within an allelic series)"
5,CCCCACGG,"10 upbm affinity estimate (log intensity, higher = more binding, comparable within an allelic series)"
6,CCGGCAGG,"9.98 upbm affinity estimate (log intensity, higher = more binding, comparable within an allelic series)"
7,CCCCCTTC,"9.78 upbm affinity estimate (log intensity, higher = more binding, comparable within an allelic series)"
8,CCCGAAGG,"9.97 upbm affinity estimate (log intensity, higher = more binding, comparable within an allelic series)"
9,GAGGTTGC,"9.96 upbm affinity estimate (log intensity, higher = more binding, comparable within an allelic series)"
10,GCCCCGAC,"10.1 upbm affinity estimate (log intensity, higher = more binding, comparable within an allelic series)"

# Biological target: MSX2 (Homo sapiens, UniProt P35548 130-214)
# Assay: PBM; 200 nM protein, PBS
# Details: dsDNA, one strand shown
# Chain of MSX2 (P35548 130-214): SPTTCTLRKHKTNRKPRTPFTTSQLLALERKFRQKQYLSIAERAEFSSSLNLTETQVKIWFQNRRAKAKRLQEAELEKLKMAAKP
row,Sequence,binding signal
1,TAATTTGA,"13.4 upbm affinity estimate (log intensity, higher = more binding, comparable within an allelic series)"
2,CGCGCGCG,"9.53 upbm affinity estimate (log intensity, higher = more binding, comparable within an allelic series)"
3,CCCCCCAG,"9.49 upbm affinity estimate (log intensity, higher = more binding, comparable within an allelic series)"
4,GCCCGGAC,"9.46 upbm affinity estimate (log intensity, higher = more binding, comparable within an allelic series)"

# Biological target: ALX3 (Homo sapiens, UniProt O95076 139-225)
# Assay: PBM; 200 nM protein, PBS
# Details: dsDNA, one strand shown
# Chain of ALX3 (Homo sapiens, UniProt O95076 139-225) (O95076 139-225): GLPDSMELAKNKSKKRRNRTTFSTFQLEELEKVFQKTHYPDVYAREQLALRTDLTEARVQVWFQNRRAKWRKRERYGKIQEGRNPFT
row,Sequence,binding signal
1,CAGCCTCC,"7.74 upbm affinity estimate (log intensity, higher = more binding, comparable within an allelic series)"
2,AGCCACGG,"7.83 upbm affinity estimate (log intensity, higher = more binding, comparable within an allelic series)"
3,CCGGCAGG,"7.72 upbm affinity estimate (log intensity, higher = more binding, comparable within an allelic series)"
4,CCGGACGG,"7.87 upbm affinity estimate (log intensity, higher = more binding, comparable within an allelic series)"
5,CCCCCTTC,"7.43 upbm affinity estimate (log intensity, higher = more binding, comparable within an allelic series)"

# Biological target: T2, PAX4 (Homo sapiens, UniProt O43316 9-242, F177Y)
# T2 sequence: T1 sequence with V169Y
# Assay: PBM; 200 nM protein, PBS
# Details: dsDNA, one strand shown
row,Sequence,binding signal
1,TAATTTGA,"10.9 upbm affinity estimate (log intensity, higher = more binding, comparable within an allelic series)"
2,GCACCACC,"9.28 upbm affinity estimate (log intensity, higher = more binding, comparable within an allelic series)"
3,CCCTGGTC,"9.15 upbm affinity estimate (log intensity, higher = more binding, comparable within an allelic series)"

# Biological target: ALX3 (Homo sapiens, UniProt O95076 139-225, L168Q)
# Assay: PBM; 200 nM protein, PBS
# Details: dsDNA, one strand shown
# Chain of ALX3 (Homo sapiens, UniProt O95076 139-225, L168Q) (O95076 139-225 L168Q): as the sequence (O95076 139-225) above, with L30Q counted along it
row,Sequence,binding signal
1,CAGCCTCC,"7.64 upbm affinity estimate (log intensity, higher = more binding, comparable within an allelic series)"
2,AGCCACGG,"7.8 upbm affinity estimate (log intensity, higher = more binding, comparable within an allelic series)"
3,CCGGCAGG,"7.79 upbm affinity estimate (log intensity, higher = more binding, comparable within an allelic series)"
4,CCGGACGG,"7.82 upbm affinity estimate (log intensity, higher = more binding, comparable within an allelic series)"
5,CCCCCTTC,"7.31 upbm affinity estimate (log intensity, higher = more binding, comparable within an allelic series)"

# Biological target: HOXC9 (Homo sapiens, UniProt P31274 178-260, R222W)
# Assay: PBM; 200 nM protein, PBS
# Details: dsDNA, one strand shown
# Chain of HOXC9 (P31274 178-260 R222W): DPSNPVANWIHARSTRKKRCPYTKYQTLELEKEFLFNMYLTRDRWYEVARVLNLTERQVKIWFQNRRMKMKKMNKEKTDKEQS
row,Sequence,binding signal
1,AGCCCGAG,"9.78 upbm affinity estimate (log intensity, higher = more binding, comparable within an allelic series)"
2,CCGAGAGG,"9.58 upbm affinity estimate (log intensity, higher = more binding, comparable within an allelic series)"
3,GCCTCCCA,"9.65 upbm affinity estimate (log intensity, higher = more binding, comparable within an allelic series)"
4,CCCGACGC,"9.75 upbm affinity estimate (log intensity, higher = more binding, comparable within an allelic series)"
5,CAGGCTTC,"9.74 upbm affinity estimate (log intensity, higher = more binding, comparable within an allelic series)"
6,AGCCACGG,"9.71 upbm affinity estimate (log intensity, higher = more binding, comparable within an allelic series)"
7,GACCCTCC,"9.65 upbm affinity estimate (log intensity, higher = more binding, comparable within an allelic series)"
8,CCCGAGGG,"9.61 upbm affinity estimate (log intensity, higher = more binding, comparable within an allelic series)"
9,CCGGACGG,"9.76 upbm affinity estimate (log intensity, higher = more binding, comparable within an allelic series)"

# Biological target: ALX3 (Homo sapiens, UniProt O95076 139-225, L168V)
# Assay: PBM; 200 nM protein, PBS
# Details: dsDNA, one strand shown
# Chain of ALX3 (Homo sapiens, UniProt O95076 139-225, L168V) (O95076 139-225 L168V): as the sequence (O95076 139-225) above, with L30V counted along it
row,Sequence,binding signal
1,CAGCCTCC,"7.62 upbm affinity estimate (log intensity, higher = more binding, comparable within an allelic series)"
